Source: PubChem BioAssay AID651956 (Broad Institute, 2012)
Measured potencies and affinities stand elsewhere. Results filed as inconclusive are left out. Values without a mark were called inactive.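 How the source made its calls: active means in every test run, a fitted half-maximal concentration for signal decrease at or below twice the highest tested concentration; inconclusive means runs disagree, flat 30 to 70% decrease, or poor fit; inactive means the rest.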

Test: activation of miR-122 Renilla sensor silencing – cell-based, Huh7 psiCHECK-miR122, Renilla luciferase, cherry-picked, dose response (AID 651956);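 further: 0% = median neutral control wells and -100% = median positive control wells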
Details: Huh7 psiCHECK-miR122 Renilla luciferase reporter, 48 h; series mostly up to 35 µM; activity change, negative = signal decrease: at the top concentration

First: COc1ccc(C2SCC(=O)Nc3c2c(=O)[nH]n3C2CCCCCC2)cc1 (centres undefined)
Second: O=C1NC(=O)N(CCC2=CCCCC2)C(=O)/C1=C\c1cccs1
The “activity change, negative = signal decrease” value of the first is lower: -13% for the first, -3.02% for the second.

Going from `COc1ccc2c(c1)c(CCN)c(C)n2Cc1ccccc1` to `O=C(c1ccco1)c1cn(Cc2ccccc2Cl)c2ccccc12`, the “activity change, negative = signal decrease” value rises from -25.7% to 60.4%.
